High-throughput results as filed in PubChem BioAssay.
Only some compounds are listed: those with a hit (about 2.9% of all), similar ones and a draw of the others.
Wnt act = Wnt/beta-catenin pathway activators, primary screen, cell-based, plate reader, single point; 300,000 compounds, 1.2% hits; Wnt/beta-catenin reporter cell assay, activator; activation, % at 9.35 µM; in the data active = activation above about 30%, passing the limit was not always enough; inconclusive = no clear call, values can overlap the other calls;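 also: 0% = neutral control wells and 100% = positive control wells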
esBAF inh = Bmi1 luciferase reporter increase in mESCs, primary screen, esBAF inhibitor project, mouse ES cells, Bmi1 luciferase knock-in, single point; 24 h; 100% = twice the neutral-well signal; reporter increase, % at 12.5 µM; 350,000 compounds, 2% hits; AID 602393, 2012; in the data active = activation above about 40%; inconclusive = no clear call, values can overlap the other calls;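 also: 0% = median of the plate's neutral control wells and 100% = double that signal; a rise in the Bmi1 reporter signal indicates esBAF inhibition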
Glyco luc inh = increase of ERlucT glycosylation luciferase signal, primary screen, N-linked glycosylation inhibitor project, D54 ERlucT cells, luminescence, set 2 | D54 ERlucT glycosylation luciferase reporter, 24 h; percent of 100 nM tunicamycin response | reporter increase, % at 12.5 µM | 360,000 compounds, 0.23% hits | AID 588692, 2011;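 active = mean luciferase reporter signal, scaled so untreated is 0 and the glycosylation-blocking control 100, at or above a set limit in every replicate; inconclusive = mean reaches the limit but not every replicate does; inactive = mean below the limit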;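 also: luciferase carries N-glycosylation sites so blocking glycosylation raises the light; 0% = median of neutral control wells and 100% = median of 100 nM tunicamycin wells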
Vif imaging = HIV Vif self-association inhibitors, primary screen, imaging, HEK293T, single point | HEK293T cells, Vif self-association by quenched fluorescence, 24 h | inhibition, % at 7.49 µM | 340,000 compounds, 0.35% hits | AID 602346, 2012; in the data active = inhibition above about 50%, passing the limit was not always enough; inconclusive = no clear call, values can overlap the other calls; inactive = below about 31%
PvdQ acylase = P. aeruginosa PvdQ acylase inhibitors, primary screen, biochemical, fluorescence, plate reader and imaging, single point | PvdQ acylase [Pseudomonas aeruginosa LESB58] | purified PvdQ acylase | inhibition, % at 10 µM | 340,000 compounds, 0.063% hits; in the data active = inhibition above about 30%, passing the limit was not always enough; inconclusive = no clear call, values can overlap the other calls;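 also: 0% = vehicle neutral wells and 100% = reference inhibitor wells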
MITF act = activators of MITF-driven TRPM1 promoter reporter, primary screen, cell-based, SK-MEL-5, luciferase, single point; SK-MEL-5 TRPM1-promoter luciferase, 24 h; % of positive control, neutral wells = 0; activation, % at 12.5 µM; 300,000 compounds, 0.75% hits; AID 588334, 2011;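 active = mean activation of at least 80% with every replicate also reaching 80%; inconclusive = mean reaches 80% but some replicate falls short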;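 also: 0% = neutral control wells and 100% = parthenolide positive control wells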
Active calls of the source: *; ? = inconclusive; / = no result shown; + = active, no number.

SMILES	Wnt act	esBAF inh	Glyco luc inh	Vif imaging	PvdQ acylase	MITF act
CN(C)c1ccc(C(C#N)c2ccc(Cl)cc2)nn1 (stereo not drawn)	0	/	-2	2	5	-6
COc1ccc(NC(=O)Nc2ccc3c(c2)C(=O)N([C@@H](C)CO)C[C@H](C)[C@@H](CN(C)S(C)(=O)=O)O3)cc1	/	1	/	/	/	/
O=C(NC(=S)Nc1ccccn1)c1ccc([N+](=O)[O-])cc1	/	77*	2	4	-8	78
O=C1CSC(=S)N1/N=C/c1cccnc1	41*	/	0	-5	21	/
CCOC(=O)c1sc(NC(=O)c2ccc(C)o2)nc1C	/	62*	-3	2	-14	11
O=C(C[C@@H]1C/C=C/CC[C@H](Cc2ccc(F)cc2)C(=O)OC[C@@H](Cc2ccccc2)NC1=O)N[C@H](CO)Cc1ccccc1	-20	-4	126*	8	-10	-89
O=C(c1ccco1)n1nc(-c2ccccc2)nc1SCc1ccccc1	41*	47*	1	/	-10	58
O=c1[nH]c(-c2cccnc2)nc2ccccc12	-4	-5	1	-8	1	2
COC(=O)c1c(-n2c(C)cc(C=O)c2C)sc2c1CCCC2	-3	-2	-2	84*	-7	-4
CC(=O)c1ccc(NC(=O)CCc2nnc3ccc(N4CCC5(CC4)OCCO5)nn23)cc1	13	54*	3	-11	-3	31
Fc1ccc(Nc2nc(-c3cccnc3)cs2)cc1	25	/	-4	-4	-10	68
O=C(CCN1CCCCC1)N[C@H]1CC[C@H](CCNC(=O)c2cc(Cl)cc(Cl)c2)O[C@H]1CO	/	5	/	/	/	/
Nc1nnnn1/N=C/C=C/c1ccccc1	/	19	-1	/	-13	23
Fc1ccccc1OCCCCN1CCCCC1	-1	6	0	-3	-6	+
O=C(Cc1csc(NC(=O)Nc2ccc(Cl)cc2)n1)NCc1ccccn1	3	45*	0	-4	-19	58
COc1ccc2nc(Nc3nc4cc5c(cc4s3)OCO5)sc2c1	/	/	2	5	4	15
O=C(Nc1ccc2c(c1)CCC2)c1ccccc1Br	19	/	-5	/	2	43
COc1cccc(/C=N/NC(=O)c2cc(-c3ccccn3)nc3ccccc23)c1O	-1	-63	-10	11	-5	-44
O=C(O)CCCN1C(=O)c2cccc3cccc(c23)C1=O	0	-4	2	-4	-17	1
CC(=O)c1cccc(NC(=O)CSc2ncc(C(=O)Nc3ccccc3)c(=O)n2C)c1	-2	/	30*	3	-5	-63
Nc1n[nH]c(N)c1N=Nc1cccc(F)c1	/	30	1	-14	-4	33
Cc1cc(Cl)c2oc(C(=O)NCCN3CCCCC3CO)c(C)c2c1 (stereo not drawn)	3	14	0	-2	-9	32
C[C@H]1CN([C@@H](C)CO)C(=O)Cc2cc(NS(=O)(=O)c3ccc(Cl)cc3)ccc2O[C@@H]1CN(C)C(=O)Nc1ccc2c(c1)OCO2	/	-4	/	/	/	/
COc1ccc2nc(NC(=O)c3cccs3)sc2c1	48*	?	2	22	/	/
Cc1c(/C=C/C(=O)c2ccc(Cl)s2)cnn1C	61*	?	3	4	-6	/
SMILES	Wnt act	esBAF inh	Glyco luc inh	Vif imaging	PvdQ acylase	MITF act
CCN1C(=C2C(=O)c3ccccc3C2=O)C=Cc2ccccc21	/	44*	-1	33	2	/
c1ccc2c(c1)CC/C2=N/Nc1nc2ccccc2[nH]1	7	6	-11	3	-10	82*
Cc1cc(OCc2cc(C(=O)N(C)CC3CCOCC3)no2)cc(C)c1Cl	-4	50*	0	0	1	47
CCN(CC1CCCO1)C(=O)c1cc(COc2cc(C)c(Cl)c(C)c2)on1 (stereo not drawn)	30	84*	-4	13	-13	90*
COc1ccc(-c2cc3ccc(O)cc3oc2=O)cc1	1	-2	-5	12	-11	89*
CC1CCCN(C(=O)c2sc3cc([N+](=O)[O-])ccc3c2Cl)C1 (stereo not drawn)	/	46*	-3	-6	0	36
Oc1ccc(-c2nnc(SCc3ccccc3)o2)cc1	17	49*	0	3	-10	114*
O=C(O)/C=C/C(=O)Nc1ccc2c(c1)C(=O)c1ccccc1C2=O	50*	/	4	-2	-10	18
Cc1ccc(CNc2ncnc3c2cnn3-c2ccccc2)cc1	6	10	-1	2	11	/
COCCNC(=O)c1cc2cc3ccc(OC)cc3nc2o1	24	30	3	-13	-11	52
O=C(Nc1ccccc1NC(=O)c1ccco1)c1ccccc1	1	4	-1	-13	7	7
COc1ccc(C2CC(c3ccc(C)o3)=NN2C(C)=O)cc1 (stereo not drawn)	11	/	2	9	-10	63
Cn1cc(Cl)c(-c2nc3ccccc3[nH]2)n1	/	17	-3	6	-16	57
CCCCCCCNC(=O)C1(CC2CC(c3ccccc3)=NO2)CCN(C(=O)OC(C)(C)C)CC1 (stereo not drawn)	13	62*	-5	-2	-4	51
N#C/C(=C\c1ccco1)C(=O)NCC1CCCO1 (stereo not drawn)	1	/	3	9	-7	-12
Cc1c(-c2ccccc2)[nH]n2c(=O)c3c(nc12)CCCC3	17	/	4	-6	-17	56
CN1CCN(C(=O)C[C@@H]2C[C@@H]3c4cc(NC(=O)Nc5ccc(C(F)(F)F)cc5)ccc4O[C@@H]3[C@@H](CO)O2)CC1	/	4	/	/	/	/
C(=N\Nc1nc2ccccc2[nH]1)/c1ccccn1	21	/	-20	-1	-6	-82
COc1ccc(/C(C)=N/NC(=O)c2ccccc2OCc2ccccc2)c(OC)c1	/	50*	32*	15	10	45
COc1ccc2cc3cc(C(=O)NCC4CCCO4)oc3nc2c1 (stereo not drawn)	-2	55*	3	-4	-22	44
CCCc1cc2c(=O)c(-c3ccc4c(c3)OCCO4)coc2cc1OS(C)(=O)=O	8	/	-3	-7	-10	59
Cc1noc(C)c1NC(=O)N[C@@H]1CC[C@H](CC(=O)NCCCN(C)C)O[C@H]1CO	/	-3	/	/	/	/
CN1CCN(C(=O)C[C@@H]2CC[C@H]3[C@@H](COc4ccc(NC(=O)C5CCCCC5)cc4C(=O)N3C)O2)CC1	/	-6	/	/	/	/
CCNC(=O)COc1ccc(OCc2ccccc2)cc1	15	15	0	3	-24	32
